From PubChem BioAssay (Tox21)
Inconclusive results are not listed. The source made the active and inactive calls. Calls follow the shape of the dose curve; as a rule, active = well fitted curve in the direction sought with a large enough effect in the repeat runs; inconclusive = weak or mixed curves; inactive = no such curve, though single readings can be large; an effect the other way counts as inactive or inconclusive.

target: Nuclear receptor subfamily 1 group I member 3 (Homo sapiens) (UniProt Q14994); experiment: qHTS assay to identify small molecule antagonists of the constitutive androstane receptor (CAR) signaling pathway (AID 1224838); details: HepG2-CYP2B6-hCAR luciferase, CITCO-stimulated, 24 h; series mostly up to 92.4 µM; activity, negative = inhibition: at the top concentration; also: nearly all actives have a fitted effect of over 40% in size
Sequence (Q14994 whole entry, looked up): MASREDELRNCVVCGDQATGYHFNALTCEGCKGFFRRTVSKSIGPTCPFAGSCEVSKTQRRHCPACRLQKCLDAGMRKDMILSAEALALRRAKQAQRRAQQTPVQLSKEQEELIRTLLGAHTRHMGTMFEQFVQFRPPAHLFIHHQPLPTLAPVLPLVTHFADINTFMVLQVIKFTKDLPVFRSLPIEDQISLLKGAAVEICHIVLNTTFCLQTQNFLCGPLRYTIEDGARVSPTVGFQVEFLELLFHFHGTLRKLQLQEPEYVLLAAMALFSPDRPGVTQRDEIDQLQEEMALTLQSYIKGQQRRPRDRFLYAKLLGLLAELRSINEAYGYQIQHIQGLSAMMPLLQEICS
In short: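 HepG2 cells stably co-transfected with hCAR and a CYP2B6-2.2kb luciferase reporter were seeded 4 h before compound addition at 15 concentrations. Cells were stimulated with 50 nM CITCO (final) for 24 h at 37 C; luciferase luminescence was then read.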
% is scaled to controls: 0 for no effect and ±100 for the full control effect.

| SMILES | activity, negative = inhibition |
| --- | --- |
| Cc1occc1S | 0.806% (inactive) |
| CC(CN)CCCN (stereo not given) | 31.2% (inactive) |
| CCN(CC)CCc1nc(-c2ccccc2)no1 | 37.6% [at 42.5 µM] (inactive) |
| Cc1cc(NC(=O)C(=O)O)cc(C)c1Oc1ccc(O)c2c1CCC2 | 48.8% (inactive) |
| CC(C)(C)c1ccc(S)cc1 | 46.5% (inactive) |
| NCc1ccccc1 | -11.1% (inactive) |
| CC(C)CC=O | 11.2% (inactive) |
| O=[N+]([O-])c1cccc(Cl)c1Cl | 2.66% (inactive) |
| CC(=O)NCCCS(=O)(=O)O | -3.48% [at 42.5 µM] (inactive) |
| C=C(C)C(=O)OCCOc1ccccc1 | 17.2% (inactive) |
| C=CC(=O)OCCOC(=O)CCC(=O)O | 18.7% (inactive) |
| O=C(O)[C@@H]1[C@H]2C[C@H]3c4[nH]c5ccccc5c4CCN3C[C@@H]2CC[C@@H]1O | 4.47% [at 42.5 µM] (inactive) |
| CCCCCCCC/C=C\CCCCCCCC(N)=O | 31.6% (inactive) |
| CN1CCC[C@@H]1c1cccnc1 | -3.09% [at 42.5 µM] (inactive) |
| CC(C)CCCC(C)CCO (stereo not given) | 8.09% (inactive) |
| Cc1cccc(OCCOc2cccc(C)c2)c1 | 75.8% (inactive) |
| CN1CCC(=C2c3ccccc3C=Cc3ccccc32)CC1 | 30% [at 42.5 µM] (inactive) |
| CCCC[C@H]1CN(CC2CCOCC2)C(=O)OC12CCN(C1(C)CCN(C(=O)c3c(C)ncnc3C)CC1)CC2 | 2.55% (inactive) |
| CC(=O)[C@@]1(O)CC[C@H]2[C@@H]3C[C@H](C)C4=CC(=O)CC[C@]4(C)[C@H]3CC[C@@]21C | 60.5% [at 42.5 µM] (inactive) |
| Nc1nc(CC(=O)O)cs1 | 26.2% (inactive) |
| CC(=O)SCc1ccco1 | 11.6% (inactive) |
| CCCC(=O)OCC | 4.36% (inactive) |

target: Nuclear receptor subfamily 1 group I member 3 (Homo sapiens) (UniProt Q14994); experiment: qHTS assay to identify small molecule agonists of the constitutive androstane receptor (CAR) signaling pathway (AID 1224839); details: HepG2 hCAR CYP2B6-luciferase, agonist mode, 24 h; series mostly up to 92.4 µM; activation: at the top concentration; also: nearly all actives have a fitted effect of over 15% in size; also: potency is read from the fitted curve at half-maximal effect;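 as to activation: HepG2 cells stably carrying human CAR and a CYP2B6 luciferase reporter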
In short: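 HepG2-CYP2B6-hCAR cells, 2500/well, 4 h pre-incubation; compounds 15 conc.; PK11195 0.75 uM final; 24 h, 37 C/5% CO2; ONE-Glo luciferase read.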

| SMILES | activation | Potency |
| --- | --- | --- |
| O=C(O)C1CCC(C(=O)O)CC1 (stereo not given) | 5.71% (inactive) | – |
| Cc1occc1S | -0.37% (inactive) | – |
| CC/C(=C\C(=N/O)C(N)=O)C(C)[N+](=O)[O-] (stereo not given) | -0.688% (inactive) | – |
| CC(CN)CCCN (stereo not given) | 3.72% (inactive) | – |
| CCN(CC)CCc1nc(-c2ccccc2)no1 | – | 9.44 µM (active) |
| CC(=O)O[C@H]1C[C@@H]2CC[C@@H]3[C@H](CC[C@@]4(C)[C@H]3C[C@H]([N+]3(C)CCCCC3)[C@@H]4OC(C)=O)[C@@]2(C)C[C@@H]1N1CCCCC1 | -0.0972% [at 42.5 µM] (inactive) | – |
| Cc1cc(NC(=O)C(=O)O)cc(C)c1Oc1ccc(O)c2c1CCC2 | 9.72% (inactive) | – |
| OC(CCN1CCCCC1)(c1ccccc1)C1CCCCC1 (stereo not given) | -2.95% [at 42.5 µM] (inactive) | – |
| NCc1ccccc1 | -0.627% (inactive) | – |
| CC(=O)N(CC(=O)N(C)C)c1ccccc1 | -1.54% [at 42.5 µM] (inactive) | – |
| CC(C)CC=O | 3.34% (inactive) | – |
| O=[N+]([O-])c1cccc(Cl)c1Cl | 1.24% (inactive) | – |
| CC(=O)NCCCS(=O)(=O)O | 2.21% [at 42.5 µM] (inactive) | – |
| C=C(C)C(=O)OCCOc1ccccc1 | 11% (inactive) | – |
| C=CC(=O)OCCOC(=O)CCC(=O)O | 5.24% (inactive) | – |
| O=C(O)[C@@H]1[C@H]2C[C@H]3c4[nH]c5ccccc5c4CCN3C[C@@H]2CC[C@@H]1O | 0.346% [at 42.5 µM] (inactive) | – |
| CCCCCCCC/C=C\CCCCCCCC(N)=O | 9.02% (inactive) | – |
| Cc1nc2ccccc2n1Cc1ccc(Cl)cc1 | – | 11.9 µM (active) |
| CC(C)CCCC(C)CCO (stereo not given) | -2.7% (inactive) | – |
| Cc1cccc(OCCOc2cccc(C)c2)c1 | – | 29 µM (active) |
| C=C(C)C(=O)OC(C)C | -0.994% (inactive) | – |
| CN1CCC(=C2c3ccccc3C=Cc3ccccc32)CC1 | -1.96% [at 42.5 µM] (inactive) | – |
| CCCC[C@H]1CN(CC2CCOCC2)C(=O)OC12CCN(C1(C)CCN(C(=O)c3c(C)ncnc3C)CC1)CC2 | 2.24% (inactive) | – |
| CC(=O)[C@@]1(O)CC[C@H]2[C@@H]3C[C@H](C)C4=CC(=O)CC[C@]4(C)[C@H]3CC[C@@]21C | – | 21.1 µM (active) |
| CCc1nn(C2CCCCC2)c2cc(C3(C#N)CCC(C(=O)O)CC3)ccc12 (stereo not given) | 0.127% (inactive) | – |
| Nc1nc(CC(=O)O)cs1 | 0.854% (inactive) | – |
| CC(=O)SCc1ccco1 | 3.11% (inactive) | – |
| CCCC(=O)OCC | -1.39% (inactive) | – |
